Shiga toxin inh = Shiga toxin inhibition; 290,000 compounds, 9.2% hits; inhibition, % at 38.7 µM; Vero cells, Shiga toxin protein synthesis inhibition reporter; in the data active = inhibition mostly above about 28%, no sharp cut-off; inactive = mostly below about 43%; note: 0% is about no effect
SARS PLpro yeast = inhibitors of SARS-CoV papain-like protease in yeast; S. cerevisiae expressing SARS-CoV PLpro, growth rescue; Potency, µM (top dose mostly 32.9 µM), inactives show at the top dose activity, positive = growth rescue, usual class: activators; 330,000 compounds, 0.19% hits; calls by dose curve; note: potency is the fitted concentration of half-maximal effect; 0% is about no effect; nearly all actives have a fitted effect of over 55% in size
CHX counter = affects cycloheximide protein synthesis inhibition readout, counter-screen; cell reporter, cycloheximide protein synthesis inhibition counterscreen; max response, %; 300,000 compounds, 12% hits; AID 2314; in the data active = max response mostly above about 13%, no sharp cut-off; inactive = mostly below about 14%; note: read at 38.3 µM for the half of the compounds with a filed dose; 0% is about no effect
Pf growth 96h = P. falciparum growth inhibition at 96 hours. P. falciparum luciferase reporter growth, 96 h. Potency, µM (top dose mostly 28.7 µM), for the others: at the top dose activity change, negative = inhibition, hits mostly inhibitors. 320,000 compounds, 6.9% hits; note: potency is the fitted concentration of half-maximal effect; % is set by controls: 0 for no effect and ±100 for the full control effect
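Plates of compound plus infected erythrocytes (2% hematocrit, 0.05% parasitemia final) incubate 96 hours, 37 C, 5% CO2. Detection reagent added; reduced luminescence from the parasites' luciferase reporter flags inhibition.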
AMA1-RON2 inh = disrupts binding of P. falciparum AMA1 to RON2. 360,000 compounds, 0.2% hits. AlphaScreen AMA1-biotinylated RON2 peptide binding. Potency, µM (titrated, usually from 58.2 µM), for inactives: top-dose activity change, negative = inhibition, actives largely listed as inhibitors;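 note: potency is the fitted concentration of half-maximal effect; 0% = vehicle wells and -100% = peptide control; nearly all actives have a fitted effect of over 45% in size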
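AMA1 (3D7) with his tag at 25 nM final met compounds first, then biotinylated RON2 peptide at 25 nM; detection used donor plus acceptor beads, 10 µg/mL apiece, read by AlphaScreen after 30 min at room temperature.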
Pf growth 48h = P. falciparum growth inhibition at 48 hours (one generation) | P. falciparum luciferase growth in erythrocytes, 48 h | Potency, µM (highest dose often 28.7 µM), without a hit: top-dose activity change, negative = inhibition, actives largely listed as inhibitors | 310,000 compounds, 5.9% hits | AID 504832; note: potency is the fitted concentration of half-maximal effect; % is set by controls: 0 for no effect and ±100 for the full control effect
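In quantitative HTS format, infected erythrocytes bearing luciferase-reporter parasites were treated for a single generation at 37 C. Luminescence after adding detection reagent served as the growth measure.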
* marks the source's active call; other numbers are inactive results; ? = inconclusive; nt = not tested or not shown; + = active, no number; ! = a repeat was not active; [ ] = dose if it differs, or a comment. Most compounds without a hit are left out; they make up all but 19% or so of the library. Unless noted, calls come from the whole dose curve; as a rule, active = well fitted curve in the direction sought with a large enough effect; inconclusive = small, poorly fitted or top-dose-only effect, or another doubt; inactive = no such curve, though single readings can be large; an effect the other way counts as inactive or inconclusive.

SMILES | Shiga toxin inh | SARS PLpro yeast | CHX counter | Pf growth 96h | AMA1-RON2 inh | Pf growth 48h
Cc1ccc(/C=C/C(=O)NC2CCCCCCC2)o1 | 73.6* | -74.7% | 40.5* | 4.2% | -22.6% | 69.2%
Cc1nn(CCOc2ccccc2)c(=O)n1-c1ccccc1 | 37.5* | -2.7% | 29.1* | 60.9% | 9.2% | 140.0%
COCCN(C(=O)CSc1ccc2c(c1)OCCO2)c1c(N)n(CC(C)C)c(=O)[nH]c1=O | nt | -1.1% | nt | nt | 14.8% | nt
C=CCCC(=O)Nc1nc(C)c(-c2csc(Nc3cc(OC)ccc3OC)n2)s1 | 27.1 | -5.6% | 14.8 | 13.1µM* | -13.7% | ?
CCC(C)NC(=O)Cn1c(COc2ccc(Cl)cc2Cl)nc2ccccc21 (centres undefined) | 38.7* | 8.9% | 33.2* | 155.8% | -0.6%[11.6 µM] | 148.9%
CCCCCCOc1ccc(/C(C)=N/NC2=NCCN2)cc1 | -8.6 | -6.6% | 1.6 | -7.7% | -21.0% | ?
O=C(NCCCNC(=O)c1cnccn1)c1ccc(Cl)cc1 | -1.3 | -0.2% | 1.0 | 7.5% | 6.6% | -6.7%
O=C(O)c1cccc(Cn2c(Cl)c(/C=N/NC(=O)c3ccccc3O)sc2=O)c1 | 30.5 | -0.7% | 17.2* | -3.5% | 26.4% | 42.9%
NC(=O)NC(=O)C[n+]1cccc(/C=N/O)c1 | 3.5 | 2.2% | -5.5 | 10.4µM* | 14.2% | 0.0%
CCOC(=O)CC/C(C)=N\N=C1\SC(CC(=O)O)C(=O)N1c1ccccc1 (centres undefined) | -9.3 | 0.1% | -1.0 | ? | -3.2% | ?
O=C(NCc1ccccc1)N(Cc1cc2cc3c(cc2[nH]c1=O)OCCO3)CC1CCCO1 (centres undefined) | -16.2 | -0.3% | -2.2 | 8.28µM* | -3.8% | nt
Cc1ccc(C(=O)C(NC(=O)c2ccco2)Nc2sc3c(c2C(N)=O)CCCC3)cc1 (centres undefined) | + | 0.9% | 13.2* | 28.4% | nt | ?
O=C(/C(C=Nc1ccc(F)cc1)=C(/O)c1ccco1)C(F)(F)F | 62.0* | -7.9% | 59.6* | 254.6% | -6.6% | 292.9%
COc1cc2c(cc1OC)n(CC(=O)NC1CCCCCC1)n1c(C)cc(=O)nc21 | -3.5 | -3.9% | 14.3 | 5.86µM* | -5.3% | 18.7%
Nc1nn(-c2ccccc2)nc1C(=O)OCc1ccccc1 | 47.9* | 10.5% | 27.2* | 1.4% | 22.9% | -3.5%
CCN(CC)CCNc1c(C)cc(CO)c(Cl)c1C | nt | nt | nt | nt | 5.3% | nt
Cc1cc(NC(=O)Nc2cc(C)nn2-c2ccccc2)n(-c2ccccc2)n1 | -14.6 | 6.0% | -1.7 | 0.0% | 11.3% | nt
CN(C)Cc1ccc(O)c(CCc2ccccc2)n1 | 7.7 | 17.5% | -2.5 | 6.9% | -8.5% | 5.22µM*
COc1ccc(C2OC(=O)CC2C(=O)NCc2ccc(Cl)cc2)cc1OC (centres undefined) | 84.6* | -0.5% | 34.0* | 39.0% | -3.3% | 107.6%
COc1cccc(C(=O)Nc2c[nH]c(=O)[nH]c2=O)c1 | -1.5 | -1.7% | 0.3 | 29.1% | 18.5% | 65.7%
CCCCOc1ccc(OCCSc2nc3ccccc3n2CC(=O)O)cc1 | -5.3 | -2.8% | -3.2 | ? | -7.5% | -13.5%
CC(C)c1ccc(OCC(=O)Nc2ccncc2)cc1 | 8.6 | -3.4% | 6.2 | 29.3% | 3.8% | 12.5%
CCOC(=O)c1cnc(-n2nc(C)cc2C)nc1NC1CCCC1 | -9.2 | -4.0% | -0.8 | ? | 27.9% | 1.47µM*
COc1ccccc1NC(=O)CCSc1nnc(-c2ccncc2)o1 | 20.8 | 0.5% | 10.9 | 1.5% | 13.3% | 8.6%
C=CCOc1ccc(C2/C(=C(\O)c3ccc4c(c3)OCCO4)C(=O)C(=O)N2CCCN2CCOCC2)cc1 (centres undefined) | 15.6 | -3.9% | 5.3 | -0.4% | 6.3% | -1.5%
SMILES | Shiga toxin inh | SARS PLpro yeast | CHX counter | Pf growth 96h | AMA1-RON2 inh | Pf growth 48h
O=C1CC(c2ccsc2)c2cc3c(cc2N1)OCCO3 (centres undefined) | 9.0 | -1.7% | -0.6 | 11.7µM* | -4.9% | ?
O=C(NN1CCCCC1)c1cnn2c(C(F)F)cc(-c3ccccc3)nc12 | -1.2 | 0.1% | -1.1 | 11.8% | 3.0% | -15.4%
O=C(CSCc1cccc(CSCC(=O)Nc2ccccc2)n1)Nc1ccccc1 | -4.8 | -4.6% | -1.5 | ? | 17.9% | nt
Cc1ccn2cc(-c3ccc(Br)cc3)nc2c1 | 21.9* | -3.9% | 38.3* | -27.2% | -1.8% | -39.3%
Cc1ccc(-c2cc(C(F)F)n3ncc(C(=O)N4CCN(c5cccc(C)c5C)CC4)c3n2)cc1 | -21.0 | nt | -1.4 | -9.3% | 9.3% | -15.1%
CS(=O)(=O)NN1C(=O)c2ccccc2NC1c1cc2ccccc2nc1Cl (centres undefined) | -8.4 | -9.3% | 15.6* | 13.3% | -13.1% | 12.0%
CCOc1ccccc1C(=O)Nc1nnc(COC)s1 | 21.8 | 13.7% | 20.6* | -21.5% | -0.3% | 12.9%
CN1C(=O)C(=Cc2ccccc2Oc2ccc(Cl)cc2)C(=O)N(C)C1=O | -1.7 | 19.4% | -1.0 | -6.7% | 2.5% | -2.7%
Cn1c(CCNC(=O)c2ccco2)nc2cc([N+](=O)[O-])ccc21 | -32.5 | -0.4% | -1.1 | 2.62µM* | -6.7% | 7.6%
COc1ccc2c(c1)CC/C2=N\OC(=O)c1ccccc1OC | 90.4* | -5.4% | 37.8* | -22.0% | 0.0% | 33.2%
Cc1ccc(C(c2nc3ccccc3[nH]2)n2c(-c3ccccc3)nc3ccccc32)cc1 (centres undefined) | nt | nt | nt | nt | 75.3% | nt
CCN=C1S/C(=C\c2cn(CC)c3ccccc23)C(=O)N1CC | 13.5 | -16.5% | -2.4 | ? | ? | ?
Cc1ccc(C(=O)O/N=C(\N)Cc2cccc3ccccc23)cc1 | 15.3 | -10.1% | 12.2 | 22.5% | 0.0% | 1.85µM*
NC(=O)C1(N2CCCCC2)CCN(CCCC(=O)c2ccc(F)cc2)CC1 | -2.2 | nt | -5.8 | ? | nt | -23.9%
CSc1ccccc1OCc1cc(C(=O)N(Cc2nccn2C)C(C)C)no1 | 36.7 | 1.1% | 28.5* | 7.3% | -1.3% | 1.3%
COc1cccc(NC(=O)NC(=O)c2c(C)cc(Cl)nc2Cl)c1 | -1.1 | -18.5% | -2.7 | 16.2% | 0.4% | ?
O=C(Nc1nc2ccccc2s1)c1c(F)cccc1Cl | 90.6* | 1.2% | 37.6* | -21.8% | -1.0% | 0.0%
CN1C(=O)Cc2cc(S(=O)(=O)N3CCN(c4ccccc4F)CC3)ccc21 | -8.2 | -2.4% | 5.1 | 9.9% | -2.9% | ?
Oc1c(I)cc(I)c2cccnc12 | 12.3 | -74.2% | -2.6 | 10.7µM*! | 70.0% | ?
Cc1cc(NC(=O)Nc2cccc(Cl)c2)no1 | nt | nt | nt | nt | 8.3% | nt

From PubChem BioAssay
